# Screening results from PubChem BioAssay.
# In the library only some 2.4% were active in any assay of this set; here they are far more common.
# Pf gamet viab: P. falciparum stage V gametocyte viability inhibition | P. falciparum stage V gametocytes, ATP luminescence, 24 h | inhibition, % at 10.9 µM | 150,000 compounds, 0.065% hits | AID 743093;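 active = inhibition above the mean plus 3 SD of compounds within the control limits, set per campaign, cut at about 38% in these data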;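 also: 0% = DMSO wells and 100% = medium only without gametocytes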
# Arbovirus anti: blocks arbovirus infection; inhibition, % at 10 µM; 200,000 compounds, 0.37% hits; arbovirus infection cell-based antiviral screen; in the data active = inhibition above about 30%
# MEKK3 PB1 HTS: MEKK3-MEK5 PB1 interaction, increase or decrease. bead-based flow cytometry, Alexa488-MEK5 binding to MEKK3; actives lie on both sides; 0 = blocked by unlabeled MEK5, 100 = vehicle. Q99759. binding response (% of control), % at 10 µM. 290,000 compounds, 1.4% hits;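 active = binding response more than 3 SD above or below the average of its plate-row segment, actives on both sides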;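 also: Alexa488 bead fluorescence after subtracting the streptavidin-only scavenger bead signal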
# Target sequence (Q99759 whole entry, looked up): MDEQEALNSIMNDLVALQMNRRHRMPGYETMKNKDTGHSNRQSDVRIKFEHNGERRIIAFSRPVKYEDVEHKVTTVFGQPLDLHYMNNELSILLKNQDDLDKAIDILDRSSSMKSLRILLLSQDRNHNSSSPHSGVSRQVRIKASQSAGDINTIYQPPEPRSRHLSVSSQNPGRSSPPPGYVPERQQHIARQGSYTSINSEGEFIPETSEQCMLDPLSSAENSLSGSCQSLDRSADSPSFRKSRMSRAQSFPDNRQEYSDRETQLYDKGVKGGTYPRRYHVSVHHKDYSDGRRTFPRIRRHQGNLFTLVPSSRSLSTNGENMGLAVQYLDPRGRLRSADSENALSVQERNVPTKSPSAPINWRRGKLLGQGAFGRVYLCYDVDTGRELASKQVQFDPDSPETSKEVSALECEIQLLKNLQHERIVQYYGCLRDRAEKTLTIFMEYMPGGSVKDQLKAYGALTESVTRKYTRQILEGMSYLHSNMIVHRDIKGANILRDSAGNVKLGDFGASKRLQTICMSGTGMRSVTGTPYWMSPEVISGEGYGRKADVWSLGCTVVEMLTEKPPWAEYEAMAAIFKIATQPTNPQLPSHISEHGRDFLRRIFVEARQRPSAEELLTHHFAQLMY
# MEKK2wt PB1 HTS: raises or lowers MEK5 binding to wildtype human MEKK2 PB1 domain. Q9Y2U5. bead flow cytometry, Alexa488-MEK5 binding to MEKK2 WT; actives lie on both sides. binding response (% of control), % at 10 µM. 290,000 compounds, 1.1% hits. AID 1531; in the data active = binding response below about 67% or above about 130%
# MEKK2 mut-MEK5: signal of MEK5 binding to mutant human MEKK2 PB1 domain; AID 1530; bead flow cytometry, Alexa488-MEK5 binding to MEKK2 mutant; percent response, % at 10 µM; 290,000 compounds, 0.35% hits; in the data active = percent response above about 24%, passing the limit was not always enough
# MEKK2wt confirm: raises or lowers MEK5 binding to wildtype human MEKK2, retest; shares compounds with MEKK3 PB1 HTS; bead flow cytometry, Alexa488-MEK5 binding to MEKK2 WT; actives lie on both sides; binding response (% of control), % at 10 µM; 5,900 compounds, 2.4% hits; in the data active = binding response below about 16% or above about 210%; inactive = in between
# MEKK2mut-MEK5: signal of MEK5 binding to mutant human MEKK2, retest. percent response, % at 10 µM. AID 1893. shares compounds with MEKK3 PB1 HTS. 5,900 compounds, 2% hits. bead flow cytometry, Alexa488-MEK5 binding to MEKK2 mutant; in the data active = percent response mostly above about 71%, no sharp cut-off; inactive = mostly below about 38%;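 also: higher means compound restores mutant binding toward wildtype level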
# MEKK3-MEK5 inh: confirmation of inhibitors of MEK5 binding to human MEKK3 | binding response (% of control), % at 10 µM | bead flow cytometry, Alexa488-MEK5 binding to MEKK3; stronger effect = lower value | shares compounds with MEKK3 PB1 HTS | 5,900 compounds, 1.8% hits;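 active = binding response below 72% of control, or above a set upper limit, though filed actives all read lower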;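 also: 100% = DMSO only wells and 0% = binding blocked by excess unlabeled MEK5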
# * marks the source's active call; other numbers are inactive results; nt = no result given; [ ] = another dose, or the depositor's remark.
SMILES,Pf gamet viab,Arbovirus anti,MEKK3 PB1 HTS,MEKK2wt PB1 HTS,MEKK2 mut-MEK5,MEKK2wt confirm,MEKK2mut-MEK5,MEKK3-MEK5 inh
Cc1cc(NC(=O)c2ccc(F)cc2F)n(-c2nc3ccccc3[nH]2)n1,nt,1,101,98,0,nt,nt,nt
COc1ccc(SC[C@H](CC(C)C)N2CCN(CCc3ccccc3)CCC2=O)cc1,nt,nt,106,137*,10,124,14,104
O=C(CCc1ccccc1)NNC(=S)Nc1ccc(F)cc1,-11,4,70*[inhibitor],84,-2,101,-4,93
Cc1ccc(Nc2cc(C)nc(N3CCOCC3)n2)cc1,-6,19,101,100,7,nt,nt,nt
CNC(=O)C1(C)C=CCN1C(=O)c1ccccc1 (centres undefined),22,2,111,97,5,nt,nt,nt
O=C(Nc1ccccc1)C1=C[C@H](C2CC2)C[C@H](OCCCCO)O1,3,5,101,93,-5,nt,nt,nt
COc1ccc(C)cc1Nc1n[n+](-c2ccccc2)c(-c2ccc(SC)cc2)s1,nt,nt,105,128,29*,121,9,101
CNC(=S)N(CCc1c(C)[nH]c2ccc(Cl)cc12)Cc1cccnc1,nt,nt,105,108,11,nt,nt,nt
COc1cccc(NC(=S)NN2C(C)CCCC2C)c1 (centres undefined),-14,-3,132*,107,1,109,-1,104
Cc1ccccc1-c1nc(CN2CCC(C(=O)NCCCN3CCOCC3)CC2)c(C)o1,20,-6,102,130,14,nt,nt,nt
COc1ccc(-c2nc(CS(=O)CC(=O)N3CCN(C)CC3)c(C)o2)cc1 (centres undefined),nt,nt,98,100,-3,nt,nt,nt
CC(=O)N1CCc2cc(S(=O)(=O)NC(CC(C)C)C(=O)N3CCCC3)ccc21 (centres undefined),nt,nt,96,97,-4,nt,nt,nt
CC(=O)Nc1cccc(-n2nnc(SCC(=O)c3ccccc3)n2)c1,-3,nt,129*,131,27,107,-2,105
COc1ccc(C)cc1S(=O)(=O)N1CCCCCC1,21,nt,129*,112,26,99,6,102
Cc1ccccc1C(=O)NNc1ccc(-c2csnn2)cc1,24,nt,100,100,-7,nt,nt,nt
CCOC(=O)CN1C(=O)C(O)(CC(=O)c2cccc(OC)c2)c2ccccc21 (centres undefined),5,3,105,106,9,nt,nt,nt
CCOc1ccccc1C1CC(c2cccs2)=NN1S(C)(=O)=O (centres undefined),10,-2,2.0*[inhibitor],76,-5,89,-7,89
COc1ccc2c(CSc3nc4nc(C)cc(C)n4n3)cc(=O)oc2c1,-4,9,122*,123,6,97,-3,100
CCOc1ccc(S(=O)(=O)N2CCCC(C(=O)Nc3cccc(C)c3)C2)cc1 (centres undefined),nt,nt,103,101,5,nt,nt,nt
CN1CCCN(C(=O)c2cccc(Cl)c2)CC1,nt,nt,101,107,12,nt,nt,nt
COc1cc(/C=C/C(=O)O)ccc1O,nt,nt,104,103,3,nt,nt,nt
Cc1cc2cc(CNC(=O)Nc3ccccc3)ccc2n1C,-11,-5,87,-4.0*[inhibitor],4,92,3,95
CCOC(=O)n1c(O)c(N=NC(N)=S)c2cc(C)ccc21,-3,nt,68*[inhibitor],69,-20,104,2,103
O=C1C2CCCCC2C(=O)N1c1ccc(NC2CCN(Cc3ccccc3)CC2)c([N+](=O)[O-])c1 (centres undefined),-20,-4,94,102,-6,nt,nt,nt
CCOC(=O)c1cnc2cc(Cl)c(OC)cc2c1NCC1CCCO1 (centres undefined),-41,-3,115,136*,13,104,-1,106
CCCc1cc(=O)[nH]c(SCc2cc(C(=O)OC)c(C)o2)n1,-6,18,2.0*[inhibitor],3.0*[inhibitor],-16,99,-2,101
Clc1cccc(Cl)c1/C=C/c1ccn[nH]1,nt,nt,102,105,2,nt,nt,nt
